The record followed here is PubChem BioAssay (EPA / NIEHS).

The structures appear in SMILES notation. Several values for one entry are separate records, joined by “and”; a condition that tells them apart may be missing. Identical values can stand only once. Some compounds were tested as several samples or in several runs, with calls that do not always agree. Activity calls are given as the source filed them. Rule for the calls: active = hit-call score of the fitted dose curve at least 0.9, where 1 is the maximum; inactive = score below 0.9.

The first test is described as follows: ATG_FoxO_CIS: Attagene CIS-FACTORIAL HepG2 Assay for human Forkhead box O (FoxO) (AID 2282943). Conditions: HepG2 Attagene cis-reporter, FoxO element, mRNA; actives raise or lower the signal. In a few lines:
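Transfected HepG2 reporter cells exposed to test chemical for 24 h; reporter RNA measured by reverse transcription, PCR and fluorescent capillary electrophoresis; curves fitted for increases and decreases against DMSO.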
Consider `O=C1O[C@H]([C@H](O)CO)C(O)=C1O`, for which the call was inactive.
As for `C/C=C/c1ccc(OC)cc1`, the molecule was classed as inactive.
Same read-out and setting: to `CCCCCCCCCC[N+](C)(C)[O-]` belongs “inactive”.
Turning to `O=Cc1ccccc1C=O`, the molecule was called inactive.
Still for that read-out and setting: the result for `CC(=O)CC(c1ccccc1)c1c(O)c2ccccc2oc1=O` (configuration not stated) reads “inactive”; that for `Cc1occc(=O)c1O`, “inactive”; that for `CC(=O)O`, “inactive”.
On the same count and under the same terms, to `NC1CCCCC1` belongs “inactive”; to `CCCCCCCC(=O)OC`, “inactive”.
On to `CCCCCCCCCCCCCCOS(=O)(=O)O`, for which the molecule was classed as inactive.
On to `CCc1cc(C2=C(C(=O)O)N(c3ccccc3C(F)(F)F)S(=O)(=O)c3ccccc32)cc2c1OCO2`, for which the result was inactive.
Turning to `CC(C)NCC(O)c1ccc(O)c(O)c1` (configuration not stated), the molecule was called inactive.
On to `CC(N)=O`, for which the outcome was inactive.
With `CCCC[C@H]1CN(CC2CCOCC2)C(=O)OC12CCN(C1(C)CCN(C(=O)c3c(C)ncnc3C)CC1)CC2`, the molecule was called inactive.
Consider `Cc1ccc(-c2cc(C(F)(F)F)nn2-c2ccc(S(N)(=O)=O)cc2)cc1`, for which the call was inactive.
As for `N[C@@H](Cc1c[nH]c2ccccc12)C(=O)O`, the molecule was classed as inactive.
`Oc1ccc(O)cc1`: the molecule was classed as inactive.
For the molecule `CC1(C)C(=O)NC(=O)N1CO`, the result was inactive.
For `Nc1nc(=S)c2[nH]cnc2[nH]1`, the outcome was inactive.
Same read-out and setting: the result for `C/C=C/C=C/C(=O)O` reads “inactive”; that for `CS(=O)(=O)c1ccc([C@@H](C[C@H]2CCC(=O)C2)C(=O)Nc2cnccn2)cc1Cl`, “inactive”.
Take `CCN(CC)CCOc1ccc(C(=C(Cl)c2ccccc2)c2ccccc2)cc1`: the call was inactive.
For the molecule `CC(=O)O[C@]1(C(C)=O)CC[C@H]2[C@@H]3C=C(Cl)C4=CC(=O)[C@@H]5C[C@@H]5[C@]4(C)[C@H]3CC[C@@]21C`, the AC50 was 150 µM (active) and 158 µM (active) and 48.6 µM (active); the call was inactive.
Consider `O=C1OC(c2ccc(O)cc2)(c2ccc(O)cc2)c2ccccc21`, for which the outcome was inactive.
`C#CC(O)C(CC)CCCC` (configuration not stated): the molecule was classed as inactive.
As to `CO[C@@H]1COCC[C@@H]1N[C@@H]1CC[C@@](C(=O)N2CCc3ncc(C(F)(F)F)cc3C2)(C(C)C)C1`, the molecule was called inactive.
Turning to `CCCCCCCCCCCCCCCCO`, the molecule was called inactive.
As for `CC(C)(O)c1ccc(CNC(=O)c2cccnc2Oc2ccc(F)cc2)cc1`, the call was inactive.
`CCC(C)N(C)C(=O)c1cc2ccccc2c(-c2ccccc2Cl)n1` (configuration not stated): the outcome was inactive.

A short description of another test: ATG_GATA_CIS: Attagene CIS-FACTORIAL HepG2 Assay for human GATA Binding Protein (AID 2282944). The conditions noted are these: HepG2 GATA cis-element reporter, Attagene multiplex mRNA; actives raise or lower the signal. In a few lines: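 Transfected cis-reporter HepG2 cells were treated with chemicals for 24 hours. Total RNA was then converted to cDNA, amplified with reporter-specific primers and analysed by fluorescent capillary electrophoresis, using DMSO-treated wells as baseline.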
On to `O=C1O[C@H]([C@H](O)CO)C(O)=C1O`, for which the result was inactive.
Regarding `C/C=C/c1ccc(OC)cc1`, the molecule was classed as inactive.
As for `CCCCCCCCCC[N+](C)(C)[O-]`, the call was inactive.
Regarding `O=Cc1ccccc1C=O`, the molecule was called inactive.
As for `CC(=O)CC(c1ccccc1)c1c(O)c2ccccc2oc1=O` (configuration not stated), the result was inactive.
Take `Cc1occc(=O)c1O`: the outcome was inactive.
On to `CC(=O)O`, for which the result was inactive.
Still for that read-out and setting: the result for `NC1CCCCC1` reads “inactive”; that for `CCCCCCCC(=O)OC`, “inactive”; that for `CCCCCCCCCCCCCCOS(=O)(=O)O`, “inactive”.
With `CCc1cc(C2=C(C(=O)O)N(c3ccccc3C(F)(F)F)S(=O)(=O)c3ccccc32)cc2c1OCO2`, the molecule was classed as inactive.
Turning to `CC(C)NCC(O)c1ccc(O)c(O)c1` (configuration not stated), the result was inactive.
On the same count and under the same terms, the result for `CC(N)=O` reads “inactive”; that for `CCCC[C@H]1CN(CC2CCOCC2)C(=O)OC12CCN(C1(C)CCN(C(=O)c3c(C)ncnc3C)CC1)CC2`, “inactive”.
As for `Cc1ccc(-c2cc(C(F)(F)F)nn2-c2ccc(S(N)(=O)=O)cc2)cc1`, the molecule was classed as inactive.
Turning to `N[C@@H](Cc1c[nH]c2ccccc12)C(=O)O`, the result was inactive.
Same read-out and setting: to `Oc1ccc(O)cc1` belongs “inactive”; to `CC1(C)C(=O)NC(=O)N1CO`, “inactive”.
With `Nc1nc(=S)c2[nH]cnc2[nH]1`, the molecule was classed as inactive.
`C/C=C/C=C/C(=O)O`: the result was inactive.
With `CS(=O)(=O)c1ccc([C@@H](C[C@H]2CCC(=O)C2)C(=O)Nc2cnccn2)cc1Cl`, the molecule was called inactive.
On to `CCN(CC)CCOc1ccc(C(=C(Cl)c2ccccc2)c2ccccc2)cc1`, for which the AC50 was 17.6 µM (active) and the molecule was called inactive.
Regarding `CC(=O)O[C@]1(C(C)=O)CC[C@H]2[C@@H]3C=C(Cl)C4=CC(=O)[C@@H]5C[C@@H]5[C@]4(C)[C@H]3CC[C@@]21C`, the AC50 is 174 µM (active) and 48.9 µM (active); the call was inactive.
On to `O=C1OC(c2ccc(O)cc2)(c2ccc(O)cc2)c2ccccc21`, for which the result was inactive.
In the case of `C#CC(O)C(CC)CCCC` (configuration not stated), the AC50 was 168 µM (active).
On to `CO[C@@H]1COCC[C@@H]1N[C@@H]1CC[C@@](C(=O)N2CCc3ncc(C(F)(F)F)cc3C2)(C(C)C)C1`, for which the molecule was classed as inactive.
Same read-out and setting: the result for `CCCCCCCCCCCCCCCCO` reads “inactive”.
On to `CC(C)(O)c1ccc(CNC(=O)c2cccnc2Oc2ccc(F)cc2)cc1`, for which the molecule was classed as inactive.
For the molecule `CCC(C)N(C)C(=O)c1cc2ccccc2c(-c2ccccc2Cl)n1` (configuration not stated), the molecule was called inactive.

A further test is described as follows: ATG_GLI_CIS: Attagene CIS-FACTORIAL HepG2 Assay for human Zinc Finger Protein GLI1 (AID 2282945). The conditions noted are these: HepG2, Attagene cis-factorial reporter mRNA, GLI element; actives raise or lower the signal. In a few lines:
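Transiently transfected HepG2 cells report endogenous transcription factor activity via cis-element-driven reporter units. After 24 h compound exposure, reporter mRNA was measured by RT-PCR with capillary electrophoresis; bidirectional fitting against DMSO baseline.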
With `O=C1O[C@H]([C@H](O)CO)C(O)=C1O`, the molecule was classed as inactive.
`C/C=C/c1ccc(OC)cc1`: the call was inactive.
Consider `CCCCCCCCCC[N+](C)(C)[O-]`, for which the outcome was inactive.
As to `O=Cc1ccccc1C=O`, the molecule was classed as inactive.
Same read-out and setting: the result for `CC(=O)CC(c1ccccc1)c1c(O)c2ccccc2oc1=O` (configuration not stated) reads “inactive”.
Turning to `Cc1occc(=O)c1O`, the call was inactive.
Still for that read-out and setting: the result for `CC(=O)O` reads “inactive”; that for `NC1CCCCC1`, “inactive”.
Regarding `CCCCCCCC(=O)OC`, the molecule was classed as inactive.
With `CCCCCCCCCCCCCCOS(=O)(=O)O`, the call was inactive.
Still for that read-out and setting: the result for `CCc1cc(C2=C(C(=O)O)N(c3ccccc3C(F)(F)F)S(=O)(=O)c3ccccc32)cc2c1OCO2` reads “inactive”; that for `CC(C)NCC(O)c1ccc(O)c(O)c1` (configuration not stated), “inactive”; that for `CC(N)=O`, “inactive”.
Consider `CCCC[C@H]1CN(CC2CCOCC2)C(=O)OC12CCN(C1(C)CCN(C(=O)c3c(C)ncnc3C)CC1)CC2`, for which the molecule was classed as inactive.
Turning to `Cc1ccc(-c2cc(C(F)(F)F)nn2-c2ccc(S(N)(=O)=O)cc2)cc1`, the call was inactive.
On to `N[C@@H](Cc1c[nH]c2ccccc12)C(=O)O`, for which the result was inactive.
`Oc1ccc(O)cc1`: the result was inactive.
For the molecule `CC1(C)C(=O)NC(=O)N1CO`, the molecule was classed as inactive.
`Nc1nc(=S)c2[nH]cnc2[nH]1`: the molecule was classed as inactive.
The same measure, in the same setting: the result for `C/C=C/C=C/C(=O)O` reads “inactive”; that for `CS(=O)(=O)c1ccc([C@@H](C[C@H]2CCC(=O)C2)C(=O)Nc2cnccn2)cc1Cl`, “inactive”.
For `CCN(CC)CCOc1ccc(C(=C(Cl)c2ccccc2)c2ccccc2)cc1`, the AC50 was 9.35 µM (active) and the molecule was called inactive.
For `CC(=O)O[C@]1(C(C)=O)CC[C@H]2[C@@H]3C=C(Cl)C4=CC(=O)[C@@H]5C[C@@H]5[C@]4(C)[C@H]3CC[C@@]21C`, the AC50 was 100 µM (active) and 145 µM (active); the call was inactive.
As to `O=C1OC(c2ccc(O)cc2)(c2ccc(O)cc2)c2ccccc21`, the AC50 is 159 µM (active).
Consider `C#CC(O)C(CC)CCCC` (configuration not stated), for which the result was inactive.
As for `CO[C@@H]1COCC[C@@H]1N[C@@H]1CC[C@@](C(=O)N2CCc3ncc(C(F)(F)F)cc3C2)(C(C)C)C1`, the result was inactive.
Regarding `CCCCCCCCCCCCCCCCO`, the result was inactive.
Regarding `CC(C)(O)c1ccc(CNC(=O)c2cccnc2Oc2ccc(F)cc2)cc1`, the molecule was classed as inactive.
With `CCC(C)N(C)C(=O)c1cc2ccccc2c(-c2ccccc2Cl)n1` (configuration not stated), the molecule was called inactive.
